From PubChem BioAssay (NCI)
The panel holds about 83,000 compounds, 20% with a hit somewhere; the sample as a whole holds those more often.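 The test compound was applied at a single concentration to cells in 96-well plates for 48 hours, and percent growth was recorded.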 Values without a mark were called inactive. Activity calls are given as the source filed them. The calls were made as follows: active = growth percent below 10; inactive = the rest.

Tested on: NCI/ADR-RES ovarian
Test: NCI-60 one-dose screen, 48 h (100 = growth as untreated, 0 = no growth, -100 = all killed)
Conditions: 10 µM unless noted

SMILES	growth
COc1ccc2c(c1)C(=O)/C(=C/c1cccc(OCC(=O)c3ccccc3)c1)O2	65.1%
NC(=S)NNC1CCCCC1	101%
NC(CSC(c1ccccc1)(c1ccccc1)c1ccc(F)cc1)C(=O)O (stereo not drawn)	37.5%
CC1=C[S+](c2ccccc2)c2cccc3cc4ccccc4c1c23 (stereo not drawn)	27%
Cn1c(I)c(C#C[Si](C)(C)C)c(=O)[nH]c1=O	83.3%
COc1ccc2c(-c3ccc(F)cc3)c(C#N)c(=NC(C)=O)oc2c1	31.2%
Nc1ccc(S(=O)(=O)Nc2ccnn2-c2ccccc2)cc1	103%
Cc1cn(C2CC(F)C(CO)O2)c(=O)[nH]c1=O (stereo not drawn)	86.5%
CCCN1C(=O)CSC1=Nc1ccc2cc3ccc(N=C4SCC(=O)N4CCC)cc3nc2c1	24.5%
CC(=O)c1cc2c(c(O)c1C)C(=O)C(=O)c1c(O)cccc1-2	-8.15% (active)
CC(C)(C)NC(C1=CC(C)(C)c2ccccc2C1=O)c1ccccc1 (stereo not drawn)	-43.3% (active)
CC(=O)N1N=C(CCC(=O)c2nc3ccc([N+](=O)[O-])cc3[nH]2)OC1c1ccc(O)cc1 (stereo not drawn)	99.9%
CCC1(C(N)=O)CC2C=CC1CC2 (stereo not drawn)	244%
C=C1C(=O)O[C@H]2[C@H]1CC/C(C(=O)Nc1ccc(OC)c(C(N)=O)c1O)=C\CC[C@@]1(C)O[C@@H]21	92.5%
Nc1nc2ccc(CNc3ccc(C(=O)NC(CC(=O)O)C(=O)O)cc3)cc2c(=O)[nH]1 (stereo not drawn)	33%
CCOC(=O)NNc1nncc2ccccc12	103%
COc1ccc2c(c1)nnc1c3cccnc3[nH]c21	13.8%
CC1(C)N=C(N)N=C(N)N1c1ccc(F)c(C(F)(F)F)c1	91.9%
O=C1CN(CCN2CC(=O)NC(=O)C2)CC(=O)N1	99.9%
COc1ccc(/C(Cl)=N/N=C(\Cl)c2cc(OC)c(OC)c(OC)c2)cc1OC(C)=O	89.1%
CC1(C)N=C(N)N=C(N)N1c1cccc(CCCCc2ccccc2)c1	90.3%
CC(=O)c1ccc2c(c1)C1C=CCC1[C@H](c1cc3c(cc1Br)OCO3)N2 (stereo partly drawn)	10.8%
Clc1ccc2c(c1)nnn1c3ncccc3c(Br)c21	85.8%
